According to PubChem BioAssay (NCATS):
Values joined by “and” are separate entries in the source; they are usually repeats but may differ in a detail not shown here. Identical values can stand only once. Results filed as inconclusive are left out. Where a call stands in place of a potency, no number is given. Active and inactive are the calls of the source. Unless noted, calls come from the whole dose curve.

Columns and labels:
[1] = target: Peroxisome proliferator-activated receptor gamma (Homo sapiens) (UniProt P37231); assay: qHTS assay for small molecule agonists of peroxisome proliferator-activated receptor gamma signaling (AID 588536; active = well fitted curve in the direction sought with a large enough effect in the signal ratio, with a control signal flat, not every such curve was filed as active; the % refers to the signal ratio)
Peroxisome proliferator-activated receptor gamma (Homo sapiens), sequence (P37231 whole entry, looked up): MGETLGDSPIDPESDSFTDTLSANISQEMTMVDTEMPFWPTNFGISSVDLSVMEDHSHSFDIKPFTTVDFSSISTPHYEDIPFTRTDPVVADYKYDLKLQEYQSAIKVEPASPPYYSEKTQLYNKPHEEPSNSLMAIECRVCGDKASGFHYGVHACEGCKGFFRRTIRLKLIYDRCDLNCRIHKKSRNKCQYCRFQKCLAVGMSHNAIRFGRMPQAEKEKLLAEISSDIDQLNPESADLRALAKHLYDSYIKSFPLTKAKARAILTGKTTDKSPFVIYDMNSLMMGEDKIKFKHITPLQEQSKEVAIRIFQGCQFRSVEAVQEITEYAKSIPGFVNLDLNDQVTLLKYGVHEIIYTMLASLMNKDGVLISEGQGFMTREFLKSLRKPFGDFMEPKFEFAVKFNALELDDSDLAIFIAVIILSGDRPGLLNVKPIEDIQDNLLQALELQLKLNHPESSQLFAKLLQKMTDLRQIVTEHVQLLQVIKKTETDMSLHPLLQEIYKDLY
Procedure, shortened: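 HEK293 UAS-bla reporter line, 1% charcoal/dextran FBS; titration, 16 h, 37 C; CCF4 loading 2 h RT; fluorescence 460/530 nm. Normalized to rosiglitazone 2 uM = 100%, DMSO = 0%.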

[2] = target: Vitamin D3 receptor (Homo sapiens) (UniProt P11473); assay: qHTS assay for small molecule agonists of vitamin D receptor signaling (AID 588543)
Vitamin D3 receptor (Homo sapiens), sequence (P11473 whole entry, looked up): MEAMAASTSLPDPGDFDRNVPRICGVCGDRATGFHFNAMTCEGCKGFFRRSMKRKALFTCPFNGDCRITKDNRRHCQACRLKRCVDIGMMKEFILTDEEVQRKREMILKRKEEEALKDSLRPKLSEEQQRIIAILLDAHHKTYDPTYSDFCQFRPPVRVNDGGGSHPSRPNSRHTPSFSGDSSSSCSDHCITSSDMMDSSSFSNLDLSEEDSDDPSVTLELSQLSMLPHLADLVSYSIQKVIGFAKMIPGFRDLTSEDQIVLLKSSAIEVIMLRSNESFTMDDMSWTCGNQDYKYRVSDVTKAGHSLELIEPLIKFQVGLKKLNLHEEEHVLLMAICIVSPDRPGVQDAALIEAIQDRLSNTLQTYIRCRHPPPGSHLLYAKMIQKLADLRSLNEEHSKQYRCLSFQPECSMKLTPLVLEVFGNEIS
Procedure, shortened: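 qHTS in agonist mode: compound titrations stimulate a VDR-driven β-lactamase reporter in HEK293T cells over 16 h at 37 °C. Response normalized to 50 nM 1α,25-dihydroxyvitamin D3 = 100%, DMSO = 0%; Hill fitting gives EC50 and maximal response.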

[3] = qHTS assay for small molecule agonists of retinoid X receptor alpha signaling (AID 588544); conditions: HEK293T RXRa-UAS-bla, beta-lactamase reporter, 18 h; 530 nm emission
[4] = target: Retinoic acid receptor RXR-alpha (Homo sapiens) (UniProt P19793); assay: as above
Retinoic acid receptor RXR-alpha (Homo sapiens), sequence (P19793 whole entry, looked up): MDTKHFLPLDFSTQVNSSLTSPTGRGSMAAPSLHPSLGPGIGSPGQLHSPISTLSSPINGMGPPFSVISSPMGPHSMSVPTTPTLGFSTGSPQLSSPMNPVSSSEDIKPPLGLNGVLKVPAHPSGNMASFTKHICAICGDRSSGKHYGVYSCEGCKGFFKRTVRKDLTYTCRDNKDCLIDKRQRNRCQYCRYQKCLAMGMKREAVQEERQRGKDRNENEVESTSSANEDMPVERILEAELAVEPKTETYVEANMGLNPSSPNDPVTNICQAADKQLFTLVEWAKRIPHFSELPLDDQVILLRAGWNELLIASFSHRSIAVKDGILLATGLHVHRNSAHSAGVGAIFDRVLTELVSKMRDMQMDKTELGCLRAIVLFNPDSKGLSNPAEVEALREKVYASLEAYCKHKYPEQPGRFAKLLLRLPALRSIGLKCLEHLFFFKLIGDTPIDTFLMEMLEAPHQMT

[5] = target: Thyroid hormone receptor beta (Homo sapiens) (UniProt P10828); assay: qHTS assay for small molecule agonists of thyroid hormone receptor beta signaling (AID 588545)
Thyroid hormone receptor beta (Homo sapiens), sequence (P10828 whole entry, looked up): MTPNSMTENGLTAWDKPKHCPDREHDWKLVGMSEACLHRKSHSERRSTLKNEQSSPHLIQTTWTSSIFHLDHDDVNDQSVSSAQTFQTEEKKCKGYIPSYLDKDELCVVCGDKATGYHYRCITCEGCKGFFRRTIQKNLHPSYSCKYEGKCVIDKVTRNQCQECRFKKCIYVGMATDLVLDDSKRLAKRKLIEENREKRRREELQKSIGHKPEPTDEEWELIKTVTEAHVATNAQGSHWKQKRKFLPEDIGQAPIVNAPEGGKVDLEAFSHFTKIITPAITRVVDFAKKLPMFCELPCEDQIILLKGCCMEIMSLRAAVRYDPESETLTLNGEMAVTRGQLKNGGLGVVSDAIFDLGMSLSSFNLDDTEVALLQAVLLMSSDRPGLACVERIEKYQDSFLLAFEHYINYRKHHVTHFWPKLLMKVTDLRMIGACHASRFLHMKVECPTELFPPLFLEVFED
Procedure, shortened: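 Agonist activity was read as beta-lactamase CCF4 fluorescence (405 ex, 460/530 em), scaled between DMSO (0%) and 10 nM T3 (100%), then Hill-fitted for EC50 and efficacy. HEK 293 TR-UAS-bla cells in 2% charcoal/dextran FBS medium were exposed 18 h at 37 C.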

[6] = qHTS assay for small molecule antagonists of retinoid X receptor alpha signaling (AID 588546); conditions: HEK293T RXRa-UAS-bla, beta-lactamase ratio, antagonist mode; measured here: W530 green channel, cytotoxicity proxy;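 note: cells stimulated with 9-cis-retinoic acid as agonist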
Procedure, shortened: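 Beta-lactamase reporter inhibition, read as CCF4 fluorescence ratio (ex 405, em 460/530 nm) after 2 h at RT. HEK293T UAS-bla cells, 2500/well, were stimulated with 9-cis-RA at 500 or 100 nM final alongside test compound for 18 h at 37 C.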

[7] = target: Thyroid hormone receptor beta (Homo sapiens) (UniProt P10828); assay: qHTS assay for small molecule antagonists of thyroid hormone receptor beta signaling (AID 588547; active = well fitted inhibition curve with a large enough effect in the signal ratio, with a control signal flat, not every such curve was filed as active; the % refers to the signal ratio;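 note: cells stimulated with 0.4 nM T3 agonist during compound exposure; series mostly up to about 77 µM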); conditions: TR-UAS-bla HEK293, beta-lactamase ratio, antagonist mode, 18 h
Procedure, shortened: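 Inhibition of T3-driven (0.4nM final) beta-lactamase reporter activity was measured over 0.59 nM to 92 uM compound after 18 h at 37 C. The cells were GripTite HEK293 TR-UAS-bla in charcoal/dextran-stripped serum, with CCF4 ratio read-out and IC50 from Hill fits.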

[8] = target: Voltage-gated inwardly rectifying potassium channel KCNH2 (Homo sapiens) (UniProt Q12809); assay: qHTS Assay for Small Molecule Inhibitors of the Human hERG Channel Activity (AID 588834; active = well fitted curve in the direction sought with a large enough effect; an effect the other way counts as inactive or inconclusive;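 note: lower thallium flux fluorescence means stronger hERG block; nearly all actives have a fitted effect of over 50% in size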; note: potency is the fitted concentration of half-maximal effect)
Voltage-gated inwardly rectifying potassium channel KCNH2 (Homo sapiens), sequence (Q12809 whole entry, looked up): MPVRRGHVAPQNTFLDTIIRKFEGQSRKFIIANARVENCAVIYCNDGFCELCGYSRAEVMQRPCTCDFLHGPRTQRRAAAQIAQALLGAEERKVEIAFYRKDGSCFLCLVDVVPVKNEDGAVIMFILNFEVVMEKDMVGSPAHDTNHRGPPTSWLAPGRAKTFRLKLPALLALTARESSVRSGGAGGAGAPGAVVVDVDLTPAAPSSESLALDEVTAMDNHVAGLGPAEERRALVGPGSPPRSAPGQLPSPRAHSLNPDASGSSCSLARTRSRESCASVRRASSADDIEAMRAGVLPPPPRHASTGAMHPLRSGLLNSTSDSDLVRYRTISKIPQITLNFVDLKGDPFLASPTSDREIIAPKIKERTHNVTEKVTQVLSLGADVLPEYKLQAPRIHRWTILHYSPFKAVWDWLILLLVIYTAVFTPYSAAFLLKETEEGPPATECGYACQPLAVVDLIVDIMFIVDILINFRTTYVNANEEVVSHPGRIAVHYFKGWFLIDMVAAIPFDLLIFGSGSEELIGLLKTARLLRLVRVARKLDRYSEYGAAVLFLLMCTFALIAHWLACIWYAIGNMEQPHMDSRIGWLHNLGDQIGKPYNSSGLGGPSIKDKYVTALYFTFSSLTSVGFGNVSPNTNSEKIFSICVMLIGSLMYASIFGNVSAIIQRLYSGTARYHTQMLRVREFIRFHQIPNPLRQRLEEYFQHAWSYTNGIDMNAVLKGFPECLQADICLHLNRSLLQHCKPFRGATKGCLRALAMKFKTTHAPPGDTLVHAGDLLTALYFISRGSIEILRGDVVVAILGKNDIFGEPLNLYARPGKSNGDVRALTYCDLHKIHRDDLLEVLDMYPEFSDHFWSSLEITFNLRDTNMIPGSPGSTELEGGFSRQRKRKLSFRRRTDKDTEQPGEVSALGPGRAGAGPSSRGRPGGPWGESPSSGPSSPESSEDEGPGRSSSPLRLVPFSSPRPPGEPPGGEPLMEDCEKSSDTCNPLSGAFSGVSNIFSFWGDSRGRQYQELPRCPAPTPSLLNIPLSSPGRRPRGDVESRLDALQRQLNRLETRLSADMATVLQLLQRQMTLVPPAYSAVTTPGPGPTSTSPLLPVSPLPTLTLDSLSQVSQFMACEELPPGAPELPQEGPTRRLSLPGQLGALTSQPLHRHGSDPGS
Procedure, shortened: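 Measured: FluxOR fluorescence after thallium stimulation in U2OS cells transduced with hERG by baculovirus. Compounds pre-incubated around 10 min; medium Opti-MEM with 2% FCS. AC50 from Hill equation.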

[9] = target: Luciferin 4-monooxygenase (Photinus pyralis) (UniProt P08659); assay: Biochemical firefly luciferase enzyme assay for NPC (AID 624030; active = well fitted curve in the direction sought with a large enough effect; an effect the other way counts as inactive or inconclusive;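 note: purified P. pyralis luciferase at 10 nM with luciferin and ATP substrate; series mostly up to about 59 µM; nearly all actives have a fitted effect of over 70% in size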)
Luciferin 4-monooxygenase (Photinus pyralis), sequence (P08659 whole entry, looked up): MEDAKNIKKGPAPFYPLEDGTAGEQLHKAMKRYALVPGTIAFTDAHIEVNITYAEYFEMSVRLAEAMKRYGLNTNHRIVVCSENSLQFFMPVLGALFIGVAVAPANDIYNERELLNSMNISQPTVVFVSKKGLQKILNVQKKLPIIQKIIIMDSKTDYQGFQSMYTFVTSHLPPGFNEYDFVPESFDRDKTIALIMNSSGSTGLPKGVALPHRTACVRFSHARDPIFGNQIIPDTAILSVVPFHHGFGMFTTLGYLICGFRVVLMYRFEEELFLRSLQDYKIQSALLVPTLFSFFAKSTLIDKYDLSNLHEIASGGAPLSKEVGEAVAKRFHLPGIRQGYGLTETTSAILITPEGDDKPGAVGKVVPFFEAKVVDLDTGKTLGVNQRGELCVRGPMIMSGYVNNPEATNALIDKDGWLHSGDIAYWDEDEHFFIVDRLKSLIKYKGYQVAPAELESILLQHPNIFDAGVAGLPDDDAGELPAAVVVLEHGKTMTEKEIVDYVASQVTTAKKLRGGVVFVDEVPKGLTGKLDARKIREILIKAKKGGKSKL
Procedure, shortened: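 Direct inhibition of firefly luciferase enzyme (10 nM final, 50 mM Tris Acetate) assessed by luminescence within 5 minutes. Percent activity scaled between DMSO and PTC124 positive control, with concentration-effect curves classified by fit quality and response.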

[10] = target: Vitamin D3 receptor (Homo sapiens) (UniProt P11473); assay: qHTS assay for small molecule antagonists of vitamin D receptor signaling (AID 588541);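 note: receptor activated by calcitriol during compound treatment; series mostly up to about 77 µM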
Procedure, shortened: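 Antagonist-mode beta-lactamase reporter assay: HEK293T VDR-UAS-bla cells were exposed to titrated compound alongside 1-alpha,25-dihydroxyvitamin D3 at 3 nM final for 16 h. Values were normalized to the 50 nM agonist control and DMSO basal, with IC50 and efficacy from Hill equation fits.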

[11] = S16 Schwann cell viability assay (CellTiter-Glo assay) (AID 624031; active = well fitted curve in the direction sought with a large enough effect; an effect the other way counts as inactive or inconclusive;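 note: cellular ATP luminescence as a viability measure; series mostly up to about 58 µM; nearly all actives have a fitted effect of over 70% in size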)
Procedure, shortened: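 Luminescent ATP read-out (CellTiter-Glo) after 24 h compound exposure of native S16 rat Schwann cells at 37 °C. Signals were normalized between cell-free wells and DMSO-treated cells, set as 0% activity.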

[12] = S16 Schwann cell PMP22 intronic element firefly luciferase assay (AID 624032; active = well fitted curve in the direction sought with a large enough effect; an effect the other way counts as inactive or inconclusive; note: nearly all actives have a fitted effect of over 30% in size; note: potency is the fitted concentration of half-maximal effect)
Procedure, shortened: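 Luciferase reporter of PMP22 intronic-element expression in stably transfected S16 rat Schwann cells, read by ONE-Glo luminescence after 24 h compound exposure at 37 C. Activity scaled between DMSO (0%) and positive-control PTC124; concentration-effect curves quality-classified.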

[13] = S16 Schwann cell PMP22 intronic element beta-lactamase assay (AID 624044); note: nearly all actives have a fitted effect of over 15% in size
Procedure, shortened: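 Rat S16 Schwann cells with beta-Lac driven by a PMP22 intronic element, compound-treated 24 h at 37 °C. LiveBLAzer FRET B/G read: 460 nm normalized to potassium clavulanate vs DMSO; 535 nm FRET as viability; concentration-effect curves classified.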

For `Nc1ccccc1`, the outcome [1] was “inactive”, the outcome [2] was “inactive” and the max response [3] was 9.36%. The Potency [4] was “inactive”, the outcome [5] was “inactive” and the max response [6] was -11.1%. The activity change % (negative = inhibition) [7] was -1.42% (inactive), the Potency [8] was “inactive” and the Potency [9] was “inactive”.

For `Clc1ccc(C(c2ccc(Cl)cc2)C(Cl)(Cl)Cl)cc1`, the Potency [10] was “inactive”, the outcome [2] was “inactive” and the outcome [5] was “inactive”. The activity change % (negative = inhibition) [7] was -20.1% (inactive) and -18.4% (inactive), the Potency [8] was 31.6 µM (active) and the Potency [9] was “inactive”. The outcome [11] was “inactive”, the Potency [12] was 10.2 µM (active) and the outcome [13] was “inactive”.

With `COP(=S)(OC)Oc1ccc(SC)c(C)c1` the outcome [1] was “inactive”, the Potency [10] was “inactive” and the outcome [2] was “inactive”. For the same compound, the max response [3] was -8.01% and -11.8%, the Potency [4] was “inactive” and the outcome [5] was “inactive”. For the same compound, the max response [6] was -22.3% and -7.85%, the activity change % (negative = inhibition) [7] was -0.0791% (inactive) and the outcome [11] was “inactive”. The outcome [13] was “inactive”.

With `CCOP(=S)(OCC)Oc1ccc2c(C)c(Cl)c(=O)oc2c1` the outcome [1] was “inactive”, the outcome [5] was “inactive” and the Potency [8] was “inactive”. For the same compound, the Potency [9] was “inactive”, the outcome [11] was “inactive” and the Potency [12] was 8.09 µM (active). The outcome [13] was “inactive”.

With `CN1C[C@H](C(=O)N[C@]2(C)O[C@@]3(O)[C@@H]4CCCN4C(=O)[C@H](Cc4ccccc4)N3C2=O)C=C2c3cccc4[nH]cc(c34)C[C@H]21` the outcome [2] was “inactive”, the outcome [5] was “inactive” and the Potency [8] was 12.6 µM (active). For the same compound, the Potency [9] was “inactive”.

With `COP(=S)(OC)SCN1C(=O)c2ccccc2C1=O` the outcome [1] was “inactive”, the outcome [5] was “inactive” and the activity change % (negative = inhibition) [7] was -12.6% (inactive). The Potency [8] was “inactive”, the Potency [9] was “inactive” and the outcome [11] was “inactive”. For the same compound, the Potency [12] was “inactive” and the outcome [13] was “inactive”.

In the case of `CC(=O)OCC1=C(C(=O)O)N2C(=O)[C@@H](N)[C@H]2SC1`, the Potency [8] is reported as “inactive”.

In the case of `C[C@@H](N)[C@@H](O)c1ccccc1`, the Potency [8] is reported as “inactive”.

For `Oc1ccccc1`, the max response [3] was -13.8% and -5.05% and the Potency [4] was “inactive”.

For `COC(=O)[C@@H](N)CCCN/C(N)=N/[N+](=O)[O-]`, the Potency [8] was “inactive”.

In the case of `[N-]=[N+]=CC(=O)OC[C@H](N)C(=O)O`, the Potency [10] is reported as “inactive”, the outcome [2] is reported as “inactive” and the max response [3] is reported as -12%. For the same compound, the Potency [4] was “inactive”, the outcome [5] was “inactive” and the max response [6] was -15.7%. For the same compound, the activity change % (negative = inhibition) [7] was 10.8% (inactive).
